Hit rate of the full screen: of about 420,000 compounds, about 64,000 (15%) were called active. Roughly 27% stayed inconclusive and do not appear here. The call rests on the fitted dose curve; in most records, active means well fitted inhibition curve with a large enough effect; inconclusive means small, poorly fitted or top-dose-only effect; inactive means flat fitted curve, though single readings scatter. The list is a sample of the results. A call without a number means that no potency is given here.
Assay: qHTS for Inhibitors of human tyrosyl-DNA phosphodiesterase 1 (TDP1): qHTS in cells in absence of CPT; further: nearly all actives have a fitted effect of over 55% in size
Details: DT40 Tdp1-/- hTDP1 cells, no CPT, ATP luminescence, 48 h; activity change, negative = growth inhibition: at 46.2 µM (top of the series)
Method in brief: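 Luminescent ATP content (CellTiter-Glo) served as the growth readout. Knockout chicken DT40 cells expressing human TDP1 were exposed to compounds without camptothecin for a minimum 48 hr at 37 °C.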
Potency means the concentration at half of the fitted maximal effect.

Which Potency does the source give for `CCOC(=O)CCCNC(=O)COC(=O)c1cc(Br)c(Br)s1` here?
Its Potency is “inactive”.

With `CC(NC(=O)COC(=O)CCC(=O)c1ccc(Cl)cc1)c1ccccc1` (stereo not drawn) as the compound, how does the Potency read?
The Potency was “inactive”.

With `O=C(/C=C/c1cc2c(cc1Br)OCO2)NCc1ccc(Cl)cc1` as the compound, how does the Potency read?
The Potency was “inactive”.

With `O=C(C1CCN(S(=O)(=O)c2cnc[nH]2)CC1)N1CCN(Cc2ccc3c(c2)OCO3)CC1` as the compound, how does the Potency read?
The Potency was 20.6 µM (active).

For `O=C(Nc1ccc(CN2CCOCC2)cc1)c1cc(Cl)ccc1Cl`, which Potency is on record?
Its Potency is “inactive”.

Which Potency does the source give for `CN(C)c1ccc(N/C=C/C(=O)C(F)(F)F)cc1` here?
The Potency was “inactive”.

For `CCOC(=O)c1cc2cc3ccccc3cc2oc1=O`, which Potency is on record?
Its Potency is “inactive”.

For `CCCC[C@@H]1CN=C(N)N1CCCC`, which Potency is on record?
Its Potency is 7.31 µM (active).

For `O=c1oc2cc(O)ccc2cc1-c1ccc(F)cc1`, which Potency is on record?
Its Potency is 14.6 µM (active).

For `Cc1cccc(NC(=O)Cn2c(=O)n(CCC(C)C)c(=O)c3cccnc32)c1`, which Potency is on record?
Its Potency is “inactive”.

For `CCN1CCN(c2cc(C)c3cc(NC(=O)c4cc(Cl)ccc4OC)ccc3n2)CC1`, which Potency is on record?
Its Potency is 4.11 µM (active).

For `COc1ccc(-c2nc(SCC(=O)N3CCCC3)n[nH]2)cc1`, which Potency is on record?
Its Potency is “inactive”.

For `COc1cc(/C=C2/C(=O)NN(c3cccc(Cl)c3)C2=O)cc(Br)c1O`, which Potency is on record?
The Potency was “inactive”.

For `CCC1(C)COC(c2ccc(OC)c(OC)c2)OC1` (stereo not drawn), which Potency is on record?
The Potency was “inactive”.

With `CCCc1nc(SCC(=O)N2CCCC2)c2c(=O)n(C)c(=O)n(C)c2n1` as the compound, how does the Potency read?
Its Potency is “inactive”.

For `COc1cccc(CN(C)CC(O)COC(c2ccccc2)c2ccccc2C)c1` (stereo not drawn), which Potency is on record?
Its Potency is 16.4 µM (active).

Which Potency does the source give for `Cc1cccc(Cc2c(C)nc3nc(SCc4ccccc4Cl)nn3c2C)c1` here?
Its Potency is 20.6 µM (active).

Which Potency does the source give for `CCOc1ccc(CN2CCN(Cc3ccon3)CC2CCO)cc1` (stereo not drawn) here?
Its Potency is “inactive”.

For `COc1ccc(CNC(=O)C[C@H]2C[C@H](C(=O)N3CCOCC3)[C@@]3(CCC4CCCC4)c4[nH]c5ccc(Cl)cc5c4CCN3C2=O)cc1OC`, which Potency is on record?
Its Potency is 18.4 µM (active).

Which Potency does the source give for `C=CCc1c(C)nc2cc(-c3ccccc3)[nH]n2c1=O` here?
The Potency was “inactive”.

Which Potency does the source give for `Cc1cc(C(=O)NC2CCCc3c2cnn3-c2cccc(C)c2C)c(C)o1` (stereo not drawn) here?
Its Potency is 8.2 µM (active).

Which Potency does the source give for `Cc1cccc(NC(=O)Cn2c(C(F)(F)F)nc3ccccc32)c1C` here?
The Potency was “inactive”.

Which Potency does the source give for `O=C1CCCC(O)=C1N=Nc1ccc(S(=O)(=O)N2CCOCC2)cc1` here?
The Potency was “inactive”.

With `CCCCOc1ccc(Cl)cc1CSc1nncn1N` as the compound, how does the Potency read?
The Potency was “inactive”.

For `COc1cccc(NC(=O)C(Sc2nnnn2C)c2ccccc2)c1` (stereo not drawn), which Potency is on record?
The Potency was “inactive”.

Which Potency does the source give for `CO[C@@H]1[C@@H](OC(N)=O)[C@@H](O)C(Oc2ccc3c(O)c(NC(=O)c4ccc(O)c(CC=C(C)C)c4)c(=O)oc3c2C)OC1(C)C` (stereo partly drawn) here?
The Potency was “inactive”.

For `COc1ccc(CNC(=O)c2ccc(Br)s2)cc1OC`, which Potency is on record?
Its Potency is “inactive”.

For `Cc1nc2nc(COc3ccccc3)[nH]n2c(=O)c1C`, which Potency is on record?
The Potency was “inactive”.

Which Potency does the source give for `CCOc1ccc(OCCSc2nc3ccccc3n2CC(=O)O)cc1` here?
Its Potency is “inactive”.

Which Potency does the source give for `CCOc1cc(C2C(C(=O)Nc3ccc(OC)cc3)=C(C)Nc3nc(SC)nn32)ccc1O` (stereo not drawn) here?
The Potency was “inactive”.

Which Potency does the source give for `O=C(O)C1=C[C@H](c2cccs2)C[C@H](OCCCCO)O1` here?
Its Potency is “inactive”.

For `Cc1cccc(N2CCN(C(=O)c3ccc(Nc4nc5ccccc5n5nnnc45)cc3)CC2)c1C`, which Potency is on record?
Its Potency is “inactive”.

With `Cc1ccc(S(=O)(=O)N2CCOCC2)cc1NC(=O)CSc1nnc(N)s1` as the compound, how does the Potency read?
Its Potency is “inactive”.

Source: PubChem BioAssay AID686978 (National Center for Advancing Translational Sciences (NCATS), 2013)
